Reference: PubChem BioAssay (NCATS)
Results filed as inconclusive are left out. A call without a number means that no potency is given here. The source made the active and inactive calls. The call rests on the fitted dose curve; in most records, active means well fitted curve in the direction sought with a large enough effect; inconclusive means small, poorly fitted or top-dose-only effect, or another doubt; inactive means no such curve, though single readings can be large; an effect the other way counts as inactive or inconclusive.

Columns and labels:
[1] = qHTS assay for measurement of the activity of small molecule inhibitors on Zika virus induced Caspase-3 activity in human iPSC derived neural progenitor cells (hNPCs) (AID 1224857); further: nearly all actives have a fitted effect of over 65% in size
Procedure, shortened: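 Human iPSC-derived neural progenitor cells pretreated 1 hr with compounds, then infected with Zika virus (2 FFU/cell) for 6 hours at 37 C. Caspase-3/7 measured by Caspase-Glo luminescence; % inhibition calculated from induction scaled to uninfected (0%) and infected (100%) wells.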

[2] = NS1 protein of Zika virus - qHTS assay to identify small molecule inhibitors in human HEK 293 cells (AID 1347053); further: series mostly up to about 46 µM; nearly all actives have a fitted effect of over 55% in size
Procedure, shortened: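 In this cell-based screen, HEK 293 cultures received compound for one hour before Zika MR766 at MOI = 0.5. NS1 was quantified 24 hours later by TR-FRET, normalized to virus-free wells and infected wells.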

[3] = qHTS of pediatric cancer cell lines to identify multiple opportunities for drug repurposing: Primary screen for TC32 cells (AID 1347089); further: nearly all actives have a fitted effect of over 60% in size
Procedure, shortened: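 In the primary qHTS, MIPE compounds were tested at 11 concentrations (0.78 nM to 46 µM) and NPC compounds at 8 (0.59 nM to 46 µM) on TC32 cells for 48 h. CellTiter-Glo luminescence gave viability.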

[4] = qHTS of pediatric cancer cell lines to identify multiple opportunities for drug repurposing: Primary screen for DAOY cells (AID 1347090); further: nearly all actives have a fitted effect of over 55% in size; further: potency means the concentration at half of the fitted maximal effect
Procedure, shortened: (§1)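 Eight- or eleven-point concentration series, 48 h treatment at 37 degrees C in growth media; readout CellTiter-Glo luminescence. Potency and efficacy were taken from the concentration-response curves.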

[5] = qHTS of pediatric cancer cell lines to identify multiple opportunities for drug repurposing: Primary screen for SJ-GBM2 cells (AID 1347091)
Procedure, shortened: as §1

[6] = qHTS of pediatric cancer cell lines to identify multiple opportunities for drug repurposing: Primary screen for A673 cells (AID 1347092); further: nearly all actives have a fitted effect of over 45% in size; further: potency means the concentration at half of the fitted maximal effect
Procedure, shortened: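 48 h compound exposure, A673, 500-1,000 cells/well, 37 degrees C/5% CO2. MIPE: 11-point, 0.78 nM-46 µM; NPC: 8-point, 0.59 nM-46 µM (final). Readout CellTiter-Glo luminescence after 15 min RT.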

[7] = qHTS of pediatric cancer cell lines to identify multiple opportunities for drug repurposing: Primary screen for SK-N-MC cells (AID 1347093); further: series mostly up to about 46 µM
Procedure, shortened: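 Metabolically active cells were quantified by ATP-dependent luminescence (CellTiter-Glo, 15 min at room temperature) following 48 h treatment. Cells had been plated at 500-1,000 per well and settled for 5 h beforehand.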

[8] = qHTS of pediatric cancer cell lines to identify multiple opportunities for drug repurposing: Primary screen for BT-37 cells (AID 1347094); further: potency means the concentration at half of the fitted maximal effect
Procedure, shortened: (§2)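 Phenotypic viability qHTS, 48 h compound exposure, CellTiter-Glo luminescence read-out; multi-concentration dosing so that potency and efficacy derive directly from the primary screen's curves.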

[9] = qHTS of pediatric cancer cell lines to identify multiple opportunities for drug repurposing: Primary screen for NB-EBc1 cells (AID 1347095); further: potency means the concentration at half of the fitted maximal effect
Procedure, shortened: as §2

[10] = qHTS of pediatric cancer cell lines to identify multiple opportunities for drug repurposing: Primary screen for U-2 OS cells (AID 1347096); further: nearly all actives have a fitted effect of over 50% in size
Procedure, shortened: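 Cells (500-1,000/well) in growth media were settled 5 h at 37 degrees C, then given compounds for 48 h. Viability was read as CellTiter-Glo luminescence. Primary runs used MIPE at 11 points (0.78 nM-46 µM) and NPC at 8 points (0.59 nM-46 µM); follow-ups used 11 points.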

[11] = qHTS of pediatric cancer cell lines to identify multiple opportunities for drug repurposing: Primary screen for Saos-2 cells (AID 1347097); further: nearly all actives have a fitted effect of over 40% in size
Procedure, shortened: as §2

[12] = qHTS assay for measurement of the activity of small molecule inhibitors on Zika virus induced Caspase-3 activity in human astrocytoma cells (AID 1224859)
Procedure, shortened: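 SNB-19 astrocytoma cells, 250/well, pretreated 1 h with compounds, then Zika virus at 2 FFU/cell for 6 h at 37 C; Caspase-Glo 3/7 luminescence after 30 min; percent inhibition normalised to uninfected and infected controls.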

[13] = P-glycoprotein substrates identified in KB-3-1 adenocarcinoma cell line, qHTS therapeutic library screen (AID 1346986); further: nearly all actives have a fitted effect of over 60% in size
Procedure, shortened: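 Using luminescence to quantify ATP, parental and P-gp-overexpressing KB cells were compared after 72 h compound titration. KB-8-5-11 was also run with the P-gp inhibitor tariquidar.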

[14] = P-glycoprotein substrates identified in KB-8-5-11 adenocarcinoma cell line, qHTS therapeutic library screen (AID 1346987); further: nearly all actives have a fitted effect of over 65% in size; further: potency means the concentration at half of the fitted maximal effect
Procedure, shortened: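 Human cervical adenocarcinoma KB-8-5-11 cells, selected in colchicine to over-express P-gp and assayed without it, were exposed for 72 h to titrated compounds. An ATP-based luminescent viability signal gave AC50.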

Compound	Potency [1]	Potency [2]	Potency [3]	Potency [4]	Potency [5]	Potency [6]	Potency [7]	Potency [8]	Potency [9]	Potency [10]	Potency [11]	outcome [12]	Potency [13]	Potency [14]
c1ccc2c(c1)CCc1ccccc1N2	inactive	inactive	inactive	inactive	inactive	inactive	inactive	inactive	inactive	inactive	inactive			
COC(=O)c1cc(S(N)(=O)=O)ccc1OC	inactive			inactive	inactive	inactive		inactive	inactive	inactive				
CO[C@]1(NC(=O)CSC(F)F)C(=O)N2C(C(=O)O)=C(CSc3nnnn3CCO)CO[C@H]21		inactive	inactive	inactive	inactive	inactive	inactive	inactive	inactive	inactive		inactive	inactive	inactive
O=C1Nc2ccccc2C1(c1ccc(O)cc1)c1ccc(O)cc1	inactive	inactive	inactive	inactive	inactive	inactive		inactive	inactive	inactive	inactive			
CCCC(=O)OCOC(=O)C1=C(C)NC(C)=C(C(=O)OC)C1c1cccc(Cl)c1Cl (centres undefined)	inactive	inactive	inactive	inactive	inactive	inactive	inactive	inactive	inactive	inactive				
Cc1ccc(CCn2c3c(c4cc(Cl)ccc42)CN(C)CC3)cn1	inactive		inactive	inactive	inactive			inactive	inactive	inactive	inactive			
OC1(c2ccc(Cl)cc2)CCNCC1	inactive	inactive	inactive	inactive	inactive	inactive	inactive	inactive	inactive	inactive	inactive			
CCc1cccc2c(CCO)c[nH]c12	inactive	inactive	inactive	inactive	inactive	inactive	inactive	inactive	inactive	inactive	inactive			
CN(C(=O)C(Cl)Cl)c1ccc(OC(=O)c2ccco2)cc1	inactive		inactive	inactive	inactive	inactive	inactive	inactive	inactive	inactive	inactive			inactive
OCCc1ccccc1	inactive	inactive	inactive	inactive	inactive	inactive	inactive	inactive	inactive	inactive	inactive			inactive
CCO[C@H](Cc1ccc(OCCc2ccc(OS(C)(=O)=O)cc2)cc1)C(=O)O	inactive	inactive	inactive	inactive	inactive	inactive	inactive	inactive	inactive	inactive	inactive			inactive
c1ccc(C(O[C@H]2CCCN(CCc3ccc4c(c3)OCO4)C2)c2ccccc2)cc1	inactive		inactive	inactive		inactive			inactive	inactive				
Nc1c(NC/C=C\COc2cc(CN3CCCCC3)ccn2)c(=O)c1=O	inactive	inactive	inactive	inactive	inactive	inactive	inactive	inactive		inactive				inactive
Nc1ccc2cc3ccc(N)cc3nc2c1	inactive			26.6 µM (active)		13.3 µM (active)			4.73 µM (active)					14.6 µM (active)
CC(C)C[C@H](NC(=O)CNC(=O)[C@H](Cc1ccc(O)cc1)NC(=O)[C@H](CO)NC(=O)[C@H](Cc1c[nH]c2ccccc12)NC(=O)[C@H](Cc1cnc[nH]1)NC(=O)[C@@H]1CCC(=O)N1)C(=O)N[C@@H](CCCN=C(N)N)C(=O)N1CCC[C@H]1C(=O)NCC(N)=O (stereo in doubt)	inactive	inactive	inactive	inactive	inactive	inactive		inactive		inactive	inactive			inactive
O=C1OC2(c3ccccc31)c1cc(I)c(O)c(I)c1Oc1c2cc(I)c(O)c1I	inactive		inactive	inactive		inactive		inactive	inactive	inactive				
Cc1oc(=O)oc1COC(=O)[C@@H]1N2C(=O)[C@@H](NC(=O)[C@H](N)c3ccccc3)[C@H]2SC1(C)C	inactive	inactive	inactive	inactive	inactive	inactive	inactive	inactive	inactive	inactive	inactive			
COc1c(N2C[C@@H]3CCCN[C@@H]3C2)c(F)cc2c(=O)c(C(=O)O)cn(C3CC3)c12	inactive	inactive	inactive	inactive	inactive	inactive		inactive	inactive	inactive	inactive			
COc1cc(/C=C/C(N)=O)cc(OC)c1OC	inactive	inactive	inactive	inactive	inactive	inactive	inactive	0.001 µM (active)			inactive			
O=P(O)(O)OCC(O)CO (centres undefined)	inactive	inactive	inactive	inactive	inactive	inactive	inactive	inactive		inactive	inactive			inactive
